eLon inh: inhibitors of E. coli Lon protease; purified E. coli Lon protease, fluorescence polarization; inhibition, % at 7.94 µM; 0.42% of 360,000 active; AID 602123; in the data active = inhibition above about 13%, passing the limit was not always enough;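 also: 0% = enzyme with probe and DMSO and 100% = no enzyme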
Rin1 Abl inh: inhibitors of human Rin1-Abl protein interaction. P00519+Q13671. TR-FRET Rin1/Abl binding, biochemical. inhibition, % at 7.35 µM. 0.4% of 360,000 active. AID 588664; in the data active = inhibition above about 5%, passing the limit was not always enough
pPAFAH FP inh: inhibitors of human plasma PAF acetylhydrolase (pPAFAH) | Q13093 | recombinant pPAFAH, FP-rhodamine probe fluorescence polarization | inhibition, % at 3.39 µM | 1.5% of 330,000 active;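 active = inhibition above the mean inhibition across the screen plus 3 SD, cut at about 25% in these data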;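 also: inhibitors block binding of the rhodamine activity-based probe so polarization drops; 0% = enzyme with DMSO and 100% = wells lacking pPAFAH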
Target sequence (Q13093 whole entry, looked up): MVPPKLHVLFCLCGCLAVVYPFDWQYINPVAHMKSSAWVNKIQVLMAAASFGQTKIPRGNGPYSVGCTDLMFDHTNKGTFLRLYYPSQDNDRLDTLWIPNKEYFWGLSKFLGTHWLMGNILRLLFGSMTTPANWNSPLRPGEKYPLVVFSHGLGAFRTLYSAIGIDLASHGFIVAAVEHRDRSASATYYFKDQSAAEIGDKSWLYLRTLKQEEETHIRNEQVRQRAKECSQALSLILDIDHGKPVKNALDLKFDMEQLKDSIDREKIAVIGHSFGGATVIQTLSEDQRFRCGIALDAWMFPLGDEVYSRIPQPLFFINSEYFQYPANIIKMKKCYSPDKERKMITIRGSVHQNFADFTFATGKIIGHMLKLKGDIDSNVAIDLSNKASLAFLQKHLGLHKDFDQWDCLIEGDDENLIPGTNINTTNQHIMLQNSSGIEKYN
PAFAH1B2 FP inh: blocks human PAF acetylhydrolase 1b catalytic subunit 2 | inhibition, % at 3.39 µM | AID 492953 | recombinant PAFAH1B2, FP-rhodamine activity probe, fluorescence polarization | 1.2% of 340,000 active | P68402;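 active = inhibition above the mean of all tested compounds plus 3 SD, cut at about 24% in these data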;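 also: 0% = enzyme with DMSO and 100% = wells lacking PAFAH1B2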
PAFAH1B3 FP inh: blocks human PAF acetylhydrolase 1B catalytic subunit 3; recombinant PAFAH1B3, FP-rhodamine probe, fluorescence polarization; inhibition, % at 3.39 µM; 0.28% of 340,000 active; Q15102; AID 492972;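 active = inhibition above the screen-wide average of all tested compounds plus 3 SD, cut at about 25% in these data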;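 also: 0% = enzyme with DMSO only and 100% = wells lacking PAFAH1B3 protein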
Target sequence (Q15102 whole entry, looked up): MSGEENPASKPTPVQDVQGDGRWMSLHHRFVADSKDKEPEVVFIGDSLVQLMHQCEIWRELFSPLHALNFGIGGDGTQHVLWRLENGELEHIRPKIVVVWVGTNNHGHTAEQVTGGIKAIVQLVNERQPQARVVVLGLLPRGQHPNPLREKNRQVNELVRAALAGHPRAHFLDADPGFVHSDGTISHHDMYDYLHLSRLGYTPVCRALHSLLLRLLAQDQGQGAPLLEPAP
PAFAH2 inh: inhibitors of human PAFAH2; recombinant PAFAH2, FP-rhodamine activity probe, fluorescence polarization; 0.99% of 340,000 active; Q99487; inhibition, % at 3.39 µM;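 active = inhibition above the mean over all tested compounds plus 3 SD, cut at about 30% in these data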;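 also: inhibitors block probe labeling of enzyme so polarization drops; 0% = enzyme with DMSO and 100% = wells lacking PAFAH2 protein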
Rin1-Abl confirm: confirmation of inhibitors of human Rin1-Abl interaction. shares compounds with Rin1 Abl inh. TR-FRET Rin1-Abl binding, purified proteins. inhibition, % at 7.35 µM. 49% of 1,300 active. AID 602124
GFP quencher: GFP fluorescence interference artifact; shares compounds with Rin1 Abl inh; inhibitors/quenchers counterscreen; inhibition, % at 6.75 µM; 8.5% of 1,300 active; AID 602125;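 also: ABL1-eGFP fusion protein alone without its partner RIN1-SBP; 0% = protein with vehicle and 100% = wells lacking protein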
GFP quench DR: GFP fluorescence interference dose response; shares compounds with Rin1 Abl inh; GFP fluorescence interference/quenching counterscreen; IC50, µM; 230 tested, under 10 active; call rule not given here;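 also: ABL1-eGFP fusion protein alone without its RIN1 binding partner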
E coli Lon conf: confirmation of E. coli Lon protease inhibitors | shares compounds with eLon inh | 31% of 1,400 active | purified E. coli Lon, fluorescence polarization | inhibition, % at 7.94 µM; in the data active = inhibition above about 16%;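 also: 0% = enzyme with probe and DMSO and 100% = no enzyme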
* marks the source's active call; other numbers are inactive results; / = no result shown. Rows were chosen to be rich in hits. Some 3.1% of all compounds tested hit in one or more screens of this group. Rule as the data show it, unless noted: active = inhibition above about 6.5%; inactive = the rest.

SMILES | eLon inh | Rin1 Abl inh | pPAFAH FP inh | PAFAH1B2 FP inh | PAFAH1B3 FP inh | PAFAH2 inh | E coli Lon conf | others
O=C1C=C(N2CCOCC2)c2cccc3cccc1c23 | 183.0* | 16.2* | / | / | / | / | 5.8 | Rin1-Abl confirm=-15.0;GFP quencher=1.2
O=S(=O)(NCc1c(Cl)cccc1Oc1ccccc1)c1ccccc1 | -8.1 | -0.8 | 6.1 | 6.5 | 3.3 | 9.7 | /
COc1ccccc1CNC(=O)c1cc(-c2cc(F)ccc2OC(C)C)n[nH]1 | -8.3 | 0.4 | / | / | / | / | /
O=Nc1c(O)[nH]c2c(F)cccc12 | -5.7 | 0.4 | 3.5 | 6.9 | 19.7 | 5.1 | /
Cn1c(CC(=O)Nc2ccccc2F)nnc1SCC(=O)NC1CCCCC1 | -6.1 | 2.4 | -2.0 | 3.4 | -0.2 | -7.9 | /
N#CCN1CCN(CC(=O)c2ccc(Br)cc2)CC1 | -7.8 | 4.4 | -6.3 | 5.1 | 2.0 | 0.9 | /
COc1ccc(OC)c(NC(=O)COC(=O)c2cc3c(s2)CCC3)c1 | -1.3 | -3.6 | 20.2 | 0.1 | 5.5 | 18.7 | /
COCCn1c(SCC(=O)NC2CCCC(C)C2C)nc2ccccc2c1=O (configuration not stated) | 5.1 | 2.7 | / | 7.4 | -1.3 | 2.4 | /
CNC(=O)c1cc(S(=O)(=O)NC2CCCCCC2)ccc1C | 5.1 | 0.7 | / | 9.0 | 2.9 | 1.1 | /
CCSc1nnc(NC(=O)CSc2nc3c(c(=O)n2C)SC(C)C3)s1 (configuration not stated) | -4.2 | 9.5* | 4.8 | 6.1 | 11.1 | 14.0 | / | Rin1-Abl confirm=-2.5;GFP quencher=1.5
CC(C)C[C@H]1CN([C@@H](Cc2ccccc2)CN2CCC[C@@H]2CN2C(=O)C(=O)NC[C@@H]2Cc2ccccc2)C(=O)C(=O)N1CCc1ccccc1 | 4.1 | 3.6 | / | / | / | / | /
COc1ccc(CCN2C(=O)CC(N3CCN(S(=O)(=O)c4ccccc4)CC3)C2=O)cc1 (configuration not stated) | 12.3* | -3.0 | -0.5 | -9.1 | 10.1 | -3.0 | -7.9
Cc1cccc(NC(=O)NCc2ccc3c(c2)cc(C)n3C)c1 | 30.0* | 7.8* | -1.6 | -6.5 | 4.3 | 9.0 | 13.3 | Rin1-Abl confirm=-19.9;GFP quencher=-1.1
CCCn1nc(C(=O)Nc2cccc(C(=O)OC)c2)c2ccccc2c1=O | 5.8 | 1.6 | -1.7 | 4.3 | 1.2 | -0.2 | /
O=C(NCCCO)C(=O)Nc1cc2c3c(c1)CCC(=O)N3CCC2 | -0.6 | 5.2 | 1.5 | 1.1 | -1.1 | 10.0 | /
Cc1cc(C)cc(N=Cc2ccc([N+](=O)[O-])s2)c1 | -1.4 | 4.1 | 3.9 | 4.9 | 20.5 | 14.8 | /
COc1ccc(CCNC(=O)CSc2nc3[nH]ncc3c(=O)n2-c2ccccc2Br)cc1OC | -1.6 | 8.2* | 4.5 | 3.2 | 5.5 | -1.6 | / | Rin1-Abl confirm=8.6*;GFP quencher=-3.6
CN(C(=O)CSc1nc(N)cc(N)n1)C1CCS(=O)(=O)C1 (configuration not stated) | 2.4 | -2.1 | 2.9 | 0.5 | 8.2 | 6.3 | /
O=C(CNC(=O)c1ccc(Br)cc1)OC1CCOC1=O (configuration not stated) | -4.7 | 0.1 | / | / | / | / | /
O=C(Nc1ccc(OCC(=O)N2CCOCC2)cc1)c1ccccc1Cl | 21.9* | 2.6 | 3.5 | 1.5 | 4.2 | 0.4 | -0.3
O=c1nc2ccccc2c(NS(=O)(=O)c2ccccc2)n1-c1ccccc1 | 61.0* | -4.8 | 5.2 | -1.4 | -2.0 | 6.8 | 5.7
COc1ccc(Nc2nc(-c3ccccc3)nc3ccccc23)cc1 | 0.3 | 4.6 | 10.0 | 3.1 | 16.0 | 4.4 | /
O=C(c1ccc(Cl)cc1)N1CCC2CC1c1cc(-c3ccccc3)ccc12 (configuration not stated) | 15.8* | -0.5 | / | 0.9 | 6.8 | -5.8 | 3.7
O=C1CCCCN1CCc1c[nH]c2ccccc12 | 13.7* | -4.1 | 6.4 | 1.7 | 12.6 | 2.2 | -2.0
C=CCN1C=C2C(=O)C(C)(OC(=O)c3ccc(OC)cc3)C(=O)C(c3ccco3)=C2C=C1CCCC (configuration not stated) | 41.5* | -6.7 | 2.0 | -6.1 | 2.0 | 12.9 | 9.1
SMILES | eLon inh | Rin1 Abl inh | pPAFAH FP inh | PAFAH1B2 FP inh | PAFAH1B3 FP inh | PAFAH2 inh | E coli Lon conf | others
O=C(c1ccc(Br)c([N+](=O)[O-])c1)N1CCN(Cc2ccccc2)CC1 | -11.2 | -0.9 | 3.6 | 1.6 | 6.6 | -9.5 | /
N#CC1=C2N=C(N)c3ccccc3N2C2=C(C(=O)CCC2)C1c1ccccc1F (configuration not stated) | 71.2* | -3.4 | 5.5 | -0.9 | 3.7 | 19.7 | 3.8
COc1ccccc1N1CCN(Cc2ccc(O)c3ncccc23)CC1 | 15.2* | 18.2* | 4.2 | 6.7 | 4.7 | 0.0 | 12.4 | Rin1-Abl confirm=2.5;GFP quencher=1.5
NS(=O)(=O)c1ccc(N/N=C/c2ccc(O)c(O)c2O)c([N+](=O)[O-])c1 | 21.1* | 40.0* | / | -0.8 | 12.1 | 6.2 | 37.8* | Rin1-Abl confirm=45.5*;GFP quencher=30.0*
O=C(O)c1cc(N2N=C(C(F)(F)F)/C(=C/C=C/c3ccco3)C2=O)ccc1Cl | 27.5* | 11.9* | / | 31.9* | 36.7* | 58.5* | -12.1 | Rin1-Abl confirm=4.5;GFP quencher=26.0*
N/C(Cc1cccc2ccccc12)=N\OC(=O)c1cccs1 | / | / | 15.1 | 0.4 | 3.4 | -3.2 | /
Cc1cc2nc3c(=O)n(C4CCCCC4)c(=O)[nH]c3nc2cc1N | 75.1* | -15.0 | / | 3.9 | 5.3 | 19.9 | 115.3*
CC1CCCCN1CCCNC(=O)c1ccc2nc(N3CCCCC3)sc2c1 (configuration not stated) | -2.1 | -0.4 | -4.8 | 5.1 | 1.3 | 7.9 | /
COc1ccc([C@@H]2CC=C(C(=O)O)[C@H](c3ccccc3)N2S(=O)(=O)c2ccc(C)cc2)cc1OC | -8.9 | 2.2 | -0.7 | 5.0 | 7.2 | 0.1 | /
CN1CC2(C)OC(=O)C(Cl)=C2CC1c1ccccc1 (configuration not stated) | -1.1 | 6.2* | 0.0 | 0.0 | 7.8 | -9.0 | / | Rin1-Abl confirm=0.3;GFP quencher=-2.4
O=C(N/N=C/c1ccccn1)c1sc2ccccc2c1Cl | 9.3 | 0.0 | 9.7 | 8.9 | 7.2 | 6.0 | /
O=C(CCCn1nnnc1CN1CCOCC1)N1CCC(c2ccc(F)cc2)C1 (configuration not stated) | 7.3 | -1.4 | 2.4 | 6.1 | 12.3 | -3.5 | /
Cc1ccc(C)c(NS(=O)(=O)c2ccc3[nH]c(=O)[nH]c3c2)c1 | 1.3 | -4.2 | 11.1 | 1.8 | 5.0 | -8.7 | /
COCCN1C(=O)c2ccccc2C1c1nc2ccccc2[nH]1 (configuration not stated) | -9.3 | 2.9 | / | / | / | / | /
O=C(CN1CCSCC1)N/N=C/c1ccc(F)c(F)c1 | 27.0* | -1.8 | 6.9 | 0.2 | 3.6 | 6.8 | -1.0
CCOC(=O)CCCCCC(=O)Nc1ccc2c(c1)C(=O)N([C@H](C)CO)C[C@@H](C)[C@@H](CN(C)C(=O)CCC(F)(F)F)OCCCC[C@H](C)O2 | 6.8 | 50.5* | / | / | / | / | / | Rin1-Abl confirm=54.6*;GFP quencher=-0.3;GFP quench DR=>67.6
CCOC(=O)c1ccc(CNC(=O)C(Cc2c[nH]c3ccccc23)NC(C)=O)o1 (configuration not stated) | -3.9 | 8.1* | 0.5 | 2.4 | 6.5 | -7.2 | / | Rin1-Abl confirm=2.3;GFP quencher=-0.6
